Source: PubChem BioAssay
Only some compounds are listed: those with a hit (about 7.6% of all), similar ones and a draw of the others.
TSHR ag: activates the human thyroid stimulating hormone receptor; P16473; HEK293-CNG-TSHR cells (CNG channel as cAMP sensor), membrane potential dye, cAMP; Potency, µM (highest dose often 57.1 µM), inactives show top-dose activation, usual class: activators; actives 0.48% (n = 73,000); AID 926; active means well fitted activation curve with a large enough effect in the main read-out, with a control signal flat, not every such curve was filed as active; inconclusive means small, poorly fitted or top-dose-only effect, or a change in a side signal; inactive means no such curve, though single readings can be large or run the other way; % of control where 0% means no effect;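 further: the control signal comes from parental cells without the receptor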
Target sequence (P16473 whole entry, looked up): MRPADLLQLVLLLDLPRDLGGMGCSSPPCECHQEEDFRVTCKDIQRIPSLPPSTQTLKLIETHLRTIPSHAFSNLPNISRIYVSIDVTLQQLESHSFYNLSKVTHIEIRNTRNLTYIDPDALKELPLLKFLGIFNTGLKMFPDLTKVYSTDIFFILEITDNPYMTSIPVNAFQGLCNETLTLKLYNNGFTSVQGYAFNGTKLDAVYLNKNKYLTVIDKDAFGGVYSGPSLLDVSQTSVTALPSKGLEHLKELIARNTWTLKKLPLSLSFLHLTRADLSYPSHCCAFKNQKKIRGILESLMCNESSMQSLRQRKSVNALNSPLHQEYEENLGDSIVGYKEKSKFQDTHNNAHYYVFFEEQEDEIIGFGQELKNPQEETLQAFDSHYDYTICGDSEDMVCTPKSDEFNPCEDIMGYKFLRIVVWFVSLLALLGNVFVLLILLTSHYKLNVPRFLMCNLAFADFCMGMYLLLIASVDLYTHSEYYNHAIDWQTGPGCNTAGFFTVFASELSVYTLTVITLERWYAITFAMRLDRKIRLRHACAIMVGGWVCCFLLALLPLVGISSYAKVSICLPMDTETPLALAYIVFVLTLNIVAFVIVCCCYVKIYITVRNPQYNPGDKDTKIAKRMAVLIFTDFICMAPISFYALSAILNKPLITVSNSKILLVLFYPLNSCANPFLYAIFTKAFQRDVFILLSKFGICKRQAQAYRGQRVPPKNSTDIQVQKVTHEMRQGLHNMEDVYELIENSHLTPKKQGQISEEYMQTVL
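cAMP rise detected as CNG-channel membrane depolarization by fluorescent dye (emission 590 nm), 30 min after compound, following 60 min dye loading containing 100 uM RO 20-1724 at room temperature. Cells: TSHR/CNG HEK 293, with parental CNG HEK 293 as control.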
ERK AVP inh: blocks ERK signaling stimulated by vasopressin; HEK293-V1b, vasopressin-stimulated pERK AlphaScreen; Potency, µM (top dose mostly 57.5 µM), for inactives: at the top dose activity, negative = inhibition, hits mostly inhibitors; actives 0.99% (n = 72,000); AID 995; further: on the % scale 0 is the no-effect control and ±100 the full control effect; nearly all actives have a fitted effect of over 55% in size
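Overnight-seeded V1b-HEK293 cells in 1% FBS got compound, then vasopressin (25 nM final, 5 min, 37C), then lysis buffer. AlphaScreen detection of phospho-ERK; activity normalized to basal and full-stimulation controls.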
Tau fil binding: binds recombinant human tau filaments; P10636; recombinant tau filaments, thioflavin S fluorescence, 15 h; filaments grown with octadecylsulfate alongside compound; Potency, µM (top dose mostly 57.1 µM), without a hit: at the top dose activity change, negative = inhibition; actives 2% (n = 71,000); AID 596;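 further: on the % scale 0 is the no-effect control and ±100 the full control effect; actives lower thioflavin S fluorescence by blocking filaments or displacing dye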
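Quantitative HTS: thioflavine S signal from ODS-induced tau filaments, excited at 450 nm, emission 510 nm. Conditions: 1 uM tau, 30 uM ODS, 15 h at 37 C, pH 7.4.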
HEK293 cAMP ctrl: counter-screen for TSHR agonists: cAMP increase in parental HEK293 | Potency, µM (highest dose often 57.1 µM), without a hit: at the top dose activation, hits mostly activators | parental HEK293 CNG cAMP sensor, membrane potential fluorescence | actives 2.5% (n = 73,000); further: % of control where 0% means no effect; nearly all actives have a fitted effect of over 55% in size
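Parental HEK 293 cells stably expressing a modified CNG channel (no TSHR) report cAMP rise as membrane depolarization. Membrane potential dye with 100 uM RO 20-1724 was loaded for 60 min at room temperature, then compound added for 30 min; fluorescence read at 590 nm.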
CRE-bla Fsk: alters forskolin-stimulated CRE reporter signaling in CHO cells; CHO CRE-bla reporter (cAMP response element driving beta-lactamase), forskolin EC10, beta-lactamase ratio; Potency, µM (series often up to 38.2 µM), inactives show at the highest dose activity change, negative = inhibition, most hits filed as activators; actives 2.5% (n = 71,000); AID 662; active means well fitted activation curve with a large enough effect in the signal ratio, with a control signal flat, not every such curve was filed as active; inconclusive means small, poorly fitted or top-dose-only effect, or effect the other way, or a change in a side signal; the % refers to the signal ratio; further: % of control where 0% means no effect
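CHO CRE-bla cells, overnight plating in Opti-MEM with 0.5% dialyzed FBS; cpd titration + EC10 NKH 477, 3 h 37 °C; CCF4 2 h RT; ex 405/em 460 vs 530 ratio → %Activity, AC50.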
Starred values were filed as active, the others as inactive; ? = inconclusive; nt = not tested or not shown; ! = not confirmed by another sample; [ ] = another dose, or the depositor's remark. Unless noted, the call rests on the fitted dose curve; in most records, active means well fitted curve in the direction sought with a large enough effect; inconclusive means small, poorly fitted or top-dose-only effect, or another doubt; inactive means no such curve, though single readings can be large; an effect the other way counts as inactive or inconclusive. Potency means the concentration at half of the fitted maximal effect.

SMILES	TSHR ag	ERK AVP inh	Tau fil binding	HEK293 cAMP ctrl	CRE-bla Fsk
COC(=O)c1ccc(Nc2nc(C)cc(=O)[nH]2)cc1	?	?	133%	13µM*	?
O=C(O)CCCC(=O)OCCCCc1cccs1	2%	13%	7%	5%	-3%
CCOC(=O)c1cnc2c(C(=O)OC)cccc2c1NCc1ccco1	11%	?	13µM*	-1%	?
CC(C)Cn1c(SCC(=O)c2ccc(Cl)s2)nnc1-c1ccco1	?	-9%	-17%	20µM*	-5%
CCc1nc(Nc2ccc(N3CCN(C(C)=O)CC3)cc2)c2oc3ccccc3c2n1	-22%	32µM*	20µM*	-24%	1.3µM*
O=C(c1cc(-c2ccc3c(c2)OCO3)on1)N1CCN(c2ccccc2)CC1	?	?	0%	?	?
Cn1c(NCCCO)nc2c(c1=O)C1(CCCCC1)Cc1ccccc1-2	-8%	-3%	-2%	-3%	3%
O=S(=O)(NCCC1=CCCCC1)c1cccc2nsnc12	-9%	-1%	?	0%	-10%
CCCNC(=O)OC[C@H]1O[C@@H](CCO/N=C2/C[C@@H](O)[C@@H](O)[C@@H]3[C@@H]4C(=O)N(CC)C(=O)[C@H]4CC[C@@H]23)C=C[C@@H]1Oc1ccc(OC)cc1	-7%[11.4 µM]	15%[11.5 µM]	nt	-3%[11.4 µM]	nt
NC[C@](O)(CS(=O)(=O)O)c1ccc(Cl)cc1	0.13µM*!	17%	?	-2%	-22%
O=C(Nc1cccc(F)c1)N1CC=C(n2c(=O)[nH]c3ccccc32)CC1	-8%	20µM*	5%	-10%	-15%
COc1ccccc1NC(=O)c1ccccc1NS(C)(=O)=O	23%	7%	-16%	22%	2µM*
Cc1nc(Nc2ccccc2)c2nc(-c3ccccc3)n(CCN3CCOCC3)c2n1	9%	-41%	14%	28%	7.9µM*
NCCC[C@@H](CC(=O)N[C@@H]1CCCC[C@H]1C(=O)N[C@H](CC(=O)N[C@@H](CCC(=O)O)CC(=O)O)Cc1ccccc1)NC(=O)C[C@H](Cc1c[nH]c2ccccc12)NC(=O)[C@@H]1CNCC[C@H]1N	13%	nt	-22%	14%	-15%
Cc1cc(C)c2cc(CN(CCO)C(=O)Nc3ccc(Cl)cc3)c(=O)[nH]c2c1	4%	32µM*	87%	3%	9%
COc1ccc(OC)c(Nc2nc(-c3sc(N)nc3C)cs2)c1	-29%	9%	10µM*	-7%	21%
COc1cccc(-n2nnc3c(=O)n(Cc4ccc(C)cc4)cnc32)c1	?	1%	219%	16µM*	?
C[C@@]12CCC(=O)C[C@@H]1CC(=O)[C@H]1[C@H]3CCC[C@]3(C)C(=O)C[C@@H]12 (tested in a mixture with another compound)	-12%[25.6 µM]	-3%[25.7 µM]	-8%[25.6 µM]	8%[25.6 µM]	4%[17.1 µM]
Cc1ccc(-n2nnc3c(=O)n(Cc4cc(C)ccc4C)cnc32)cc1	?	5%	32%	20µM*	19%
O=C(Nc1cc(=O)c2ccccc2o1)N1CCOCC1	6%	-13%	4%	-8%	?
COCC(C)OC(=O)C(C#N)c1nc2ccccc2nc1N1CCN(Cc2ccccc2)CC1 (stereo not given)	?	-17%	3.2µM*	-33%	?
Cc1ccc(-c2nnc3sc(-c4ccncc4)nn23)cc1	-4%	?	25µM*	-3%	?
Cn1cc(S(=O)(=O)N2CCc3ccccc3C2)c(=O)n(C)c1=O	-7%	nt	-3%	7%	-2%
Cc1ccc2c(Cl)cc(Cl)c(O)c2n1	nt	2%	nt	nt	nt
COc1ccc(CCn2c(=N)c(C(=O)N3CCN(C)CC3)cc3c(=O)n4ccccc4nc32)cc1	?	?	16µM*	-62%	13µM*
SMILES	TSHR ag	ERK AVP inh	Tau fil binding	HEK293 cAMP ctrl	CRE-bla Fsk
Cc1nc2cncnc2n(-c2ccccc2)c1=O	-2%	-27%	-5%	27%	4%
CCOC(=O)c1c(C2COc3ccccc3O2)csc1N (stereo not given)	-3%	32µM*	-26%	-3%	25%
CC(=O)Oc1c2occc2cc2ccc(=O)oc12	7%	-16%	-4%	8%	-5%
Cc1cc2ccccc2n1CCNC(=O)C1CC1	?	nt	11%	?	13µM*
CC(=O)ON(C(C)=O)S(=O)(=O)c1ccc(Cl)cc1	9%	9%	?	25%	?
CCn1c(SCC#N)nc2c(c1=O)C1(CCCC1)Cc1ccccc1-2	?	-6%	21%	25µM*	?
CCOC(=O)c1cc2c(ccn2C)n1Cc1ccccc1C	?	-28%	-17%	25µM*	-17%
CCOC(=O)N1CCN(C(=O)C2COc3ccccc3O2)CC1 (stereo not given)	-1%	-11%	-4%	2%	2%
CCOC(=O)C1=C(C)Nc2nc(C)nn2C1c1ccc(OCC)c(OC)c1 (stereo not given)	-3%	-9%	0%	-4%	8%
c1ccc(C(c2ccccc2)N2CC3(CCNCC3)C2)cc1	-3%	-18%	-2%	18%	-8%
O=C(Nc1cnn(Cc2ccccc2)c1)c1cc2nc(-c3ccco3)cc(C(F)(F)F)n2n1	-12%	-30%	-20%	-23%	8%
CC(C)Cn1c(SCC(=O)NC(=O)NC2CCCC2)nc2ccccc21	?	5%	24%	32µM*	?
O=C(c1cc(-c2ccc3c(c2)OCO3)on1)N1CCN(c2ccc(F)cc2)CC1	?	-9%	1%	32µM*	?
CCCCOCCOCCOCc1cc2c(cc1CCC)OCO2	?	27%	-9%	32µM*	-13%
O=C(c1ccc2c(c1)OCO2)N1CCN(c2ccccc2)CC1	?	-5%	11%	16µM*	7%
C[C@H](CO)NC(=O)[C@H]1C[C@@H]1[C@H](NP(=O)(c1ccccc1)c1ccccc1)c1ccccc1	2%	-16%	-3%	29%	-13%
CN(C)S(=O)(=O)N1CCN(CC(O)COc2ccc(C(=O)c3ccccc3)cc2)CC1 (stereo not given)	12%	32µM*	44%	8%	-11%
CCC(=O)N1CCN(C(C)=O)C1c1ccccc1 (stereo not given)	?	-8%	9%	?	-1%
CCOc1cc(-c2cc(-c3ccc(N)cc3)nc(N)c2C#N)ccc1O	-4%	?	32µM*	-4%	2.5µM*
CCCC[C@@H]1C[C@H]1[C@@H](NP(=O)(c1ccccc1)c1ccccc1)c1ccccc1OC	?	-21%	-18%	?	-1%
COc1ccc(-n2c(=O)cnc3cnc(N4CCOCC4)nc32)cc1	2%	-16%	6%	12%	?
CN(C)c1ncnc2ccc(-c3cccc(NS(C)(=O)=O)c3)cc12	?	?	-5%	?	10µM*
COc1ccc2c(c1)[n+]([O-])c(/C(C)=N/NC(N)=S)c(C)[n+]2[O-]	2%[11.4 µM]	-15%[11.5 µM]	-22%[11.4 µM]	-3%[11.4 µM]	?
CCCn1c(=O)[nH]c(=O)c2c1nc(-c1ccc3c(c1)OCCO3)n2CCN1CCOCC1	-2%	6%	-4%	-7%	4µM*
COCCn1nnnc1C(c1ccc(C)cc1)N1CCN(Cc2ccc3c(c2)OCO3)CC1 (stereo not given)	8%	-2%	-7%	24%	0%
Cc1c(C(=O)OCC2CCCO2)[nH]c2c1C(=O)CC(c1ccco1)C2 (stereo not given)	10%	-5%	12%	3%	?
Cc1nc(SCC(=O)NCC2CCCO2)c2oc3ccccc3c2n1 (stereo not given)	23%	-21%	1%	2%	10µM*
